Each structure is given as a SMILES string. In all, about 110,000 compounds were measured (“z-score”: median about -0.1, highest 2% from about 2 on). The full list was thinned out, with the highest values kept by preference. Calls of active or inactive are those of the source.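 How the source made its calls: active means z-score in the third read window above 3 or below -3; inactive means the rest.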

Sequence of Metabotropic glutamate receptor 8 (Rattus norvegicus) (P70579 whole entry, looked up): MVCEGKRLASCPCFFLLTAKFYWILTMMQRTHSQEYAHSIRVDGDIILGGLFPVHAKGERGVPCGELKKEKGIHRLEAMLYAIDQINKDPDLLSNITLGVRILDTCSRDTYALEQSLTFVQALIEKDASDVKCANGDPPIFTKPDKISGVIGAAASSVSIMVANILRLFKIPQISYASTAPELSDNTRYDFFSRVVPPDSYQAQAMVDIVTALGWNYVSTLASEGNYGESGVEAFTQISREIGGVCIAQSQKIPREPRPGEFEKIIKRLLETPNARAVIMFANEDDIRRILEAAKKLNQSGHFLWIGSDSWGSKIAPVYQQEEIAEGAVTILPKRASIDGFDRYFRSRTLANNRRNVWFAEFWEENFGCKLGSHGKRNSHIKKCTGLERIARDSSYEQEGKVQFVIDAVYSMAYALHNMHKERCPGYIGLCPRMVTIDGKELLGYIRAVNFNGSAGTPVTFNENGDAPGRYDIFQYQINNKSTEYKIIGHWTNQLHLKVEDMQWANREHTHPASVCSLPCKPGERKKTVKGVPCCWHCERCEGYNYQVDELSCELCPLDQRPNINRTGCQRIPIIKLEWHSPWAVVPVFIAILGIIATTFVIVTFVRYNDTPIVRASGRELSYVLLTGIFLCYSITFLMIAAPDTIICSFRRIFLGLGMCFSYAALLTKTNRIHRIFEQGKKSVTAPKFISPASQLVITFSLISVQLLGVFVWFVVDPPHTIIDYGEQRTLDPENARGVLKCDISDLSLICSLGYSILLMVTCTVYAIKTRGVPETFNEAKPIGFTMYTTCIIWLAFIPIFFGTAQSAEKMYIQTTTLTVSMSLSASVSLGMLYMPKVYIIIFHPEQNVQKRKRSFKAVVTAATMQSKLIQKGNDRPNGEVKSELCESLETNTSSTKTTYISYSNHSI

The experiment addresses Metabotropic glutamate receptor 8 (Rattus norvegicus) (UniProt P70579). Nature of the experiment: rat mGluR8 modulators via GIRK flux, primary screen, cell-based, thallium flux, HTS (AID 488969). The following applies: HEK293 rat mGluR8, GIRK (G protein-gated inwardly rectifying potassium channel) thallium flux, FluoZin2; at 10 µM; stronger effect = higher value; submaximal glutamate (EC20) added with thallium.
`C=CCn1c(-c2csc3c2CCC(C)C3)n[nH]c1=S` (stereo not given) showed a z-score of 0.494.

Take `Cn1ccnc1SCC(=O)Nc1ccccc1`: the z-score turned out to be 0.326.

Consider `CC(C)Cn1c(-c2csc3ccccc23)n[nH]c1=S`, for which the z-score stood at 0.509.

Regarding `Cc1cc2c(nn1)CCc1nonc1-2`, the z-score was 0.0142.

For `Cc1cc(C)n(-c2nc3nonc3nc2-n2nc(C)cc2C)n1`, the z-score is 0.084.

`Cc1cc(C)nc(/N=C2\NC(=O)CC3C(=O)NCCN23)n1` (stereo not given) had a z-score of -0.12.

Turning to `C/C(=N\NC(=S)Nc1cccc(C)c1)c1ccccc1`, the z-score was 5.36 (active).

As for `CC(C)COC(=O)CNc1n[nH]c(=S)[nH]c1=O`, the z-score amounted to 1.98.

Take `O=C(Nc1ccccc1N1CCOCC1)C1CCN(S(=O)(=O)c2cccc(C(F)(F)F)c2)CC1`: the z-score was -0.294.

`COc1ccc(S(=O)(=O)Nc2cccc(NC(C)=O)c2)cc1`: the z-score amounted to 0.142.

In the case of `COc1ccc(C(=O)NC(=O)N2CCCCC2)cc1`, the z-score was determined as 0.975.

Regarding `CNC(=O)CSc1nc2c(c(=O)n(C)c(=O)n2C)n1Cc1ccc(C)cc1`, the z-score turned out to be 2.07.

In turn, `Cc1cc(S(=O)(=O)NCC(=O)O)ccc1F` had a z-score of 0.254.

The molecule `Cc1cncn1CCc1nc2c3ccccc3nc(=S)n2[nH]1` had a z-score of -0.535.

`CC(=O)c1cccc(NC(=O)COC(=O)c2cccc(N3C(=O)c4ccccc4C3=O)c2)c1` showed a z-score of 0.155.

On to `CC1CCC(NC(=O)Nc2cccs2)CC1` (stereo not given), for which the z-score is 0.643.

Turning to `Cc1ccc(CCNC(=O)C2CCCN(S(=O)(=O)c3c(C)noc3/C=C/N(C)C)C2)cc1` (stereo not given), the z-score is -0.519.

Take `CCn1c2ccccc2c2cc(/C=N/n3cn[nH]c3=S)ccc21`: the z-score is 11.5 (active).

Molecule `Cc1ccc(NC(=O)COC(=O)C2CC2C)c(S(=O)(=O)N2CCCCC2)c1` (stereo not given) gave a z-score of 2.07.

As to `C=CCNC(=O)CC(=O)N/N=C/c1ccc(F)cc1`, the z-score was found to be -0.18.

As for `CCOC(=O)C1=C(C)Nc2nc(SCc3cccnc3)nn2C1c1ccc(OC)cc1` (stereo not given), the z-score is 0.463.

Turning to `CC1CCN(CCn2c(=S)[nH]c3ncccc3c2=O)CC1`, the z-score was 4.47 (active).

In turn, `O=C(/C=C/c1ccccc1)NC(NC(=S)Nc1cccc(O)c1)C(Cl)(Cl)Cl` (stereo not given) gave a z-score of 2.09.

The molecule `Cc1ccc(S(=O)(=O)N(C)C)cc1NC(=O)CCNC(=O)c1ccccc1Cl` registered a z-score of -0.212.

`COC(=O)c1c(NC(=O)C2COc3ccccc3O2)sc2c1CCN(Cc1ccccc1)C2` (stereo not given) registered a z-score of 0.0786.

For the molecule `CCCCP(=O)(CCCC)CCP(=O)(c1ccccc1)c1ccccc1`, the z-score is -0.667.

Turning to `c1ccc(-c2nc(-c3ccncc3)no2)cc1`, the z-score is -0.104.

`COc1c2occc2cc2ccc(=O)oc12`: the z-score was -0.548.

In the case of `CC1CCc2c(sc(NC(=O)COC(=O)c3ccccc3NCc3ccco3)c2C#N)C1` (stereo not given), the z-score is -0.152.

On to `O=C(Nc1cc(C(F)(F)F)ccc1N1CCCCC1)c1cccc([N+](=O)[O-])c1`, for which the z-score was -0.0811.

For `CCOc1ccc(C2=NNC(c3cccs3)=Nc3ccc(OCC)cc32)cc1`, the z-score came out at -0.166.

Turning to `CC1CCCC(C)N1C(=O)CSc1nnc(NC(=O)Cc2cccs2)s1` (stereo not given), the z-score was -1.05.

As for `CCc1ccc2c(c1)C1(NN=C(c3ccc(C)cc3)S1)C(=O)N2` (stereo not given), the z-score is 3.15 (active).

`O=S(=O)(c1ccccc1Cl)N1CCCC(c2nc(-c3cccnc3)no2)C1` (stereo not given) came in with a z-score of 2.62.

The molecule `O=C(N/N=C\c1cn[nH]c1-c1ccccc1)c1cccnc1` gave a z-score of 0.0508.

On to `O=C(COc1ccccc1)NC(=S)Nc1ccc2c3c(cccc13)CC2`, for which the z-score was 4.29 (active).

`Cc1ccc(-n2c(C3CC3c3ccc(Cl)cc3)n[nH]c2=S)cc1` (stereo not given) returned a z-score of 0.832.

As for `S=c1[nH]nc(-c2ccco2)n1/N=C/c1cccs1`, the z-score is -0.0217.

The molecule `C/C(=N/NC(=O)OC(C)(C)C)c1ccco1` yielded a z-score of -0.124.

Molecule `Cc1ccc(C)n1-c1ccc(C(=O)O)cc1` showed a z-score of -1.12.

`CCCCNC(=S)NCCN1CCCCC1` had a z-score of 0.407.

As to `O=C(c1ccc(F)cc1)N1CCN(c2ncccn2)CC1`, the z-score is -0.204.

With `O=C(OC1CCN(c2ncc(C(F)(F)F)cc2Cl)CC1)c1ccc(Cl)cc1`, the z-score was -0.0974.

In turn, `CC1Cc2ccccc2N1C(=S)Nc1ccc(S(N)(=O)=O)cc1` (stereo not given) gave a z-score of 0.0257.

In the case of `O=c1cc(C(F)(F)F)oc2c1ccc1ccccc12`, the z-score is -0.211.

On to `O=C(NC(=S)Nc1cc(C(F)(F)F)ccc1Cl)c1ccccc1`, for which the z-score is 1.04.

`Cc1ccc(S(=O)(=O)/N=S(/C)c2ccccc2)cc1` (stereo not given) came in with a z-score of 0.693.

Take `CCc1ccc(/C=C/C(=O)c2c(C)cc(C)[nH]c2=O)cc1`: the z-score is -0.106.

On to `Cc1nc(NCCCO)c(C#N)c2c1COC(C)(C)C2`, for which the z-score is 1.53.

For the molecule `CCc1ccc(/C=N/NC(=O)C(=O)NCCCN2CCOCC2)cc1`, the z-score was -0.174.

With `FC(F)(F)c1cnc(NNC(=S)Nc2ccc(Cl)cc2)c(Cl)c1`, the z-score was 6.35 (active).

In turn, `CCN=c1scc(-c2cccs2)n1/N=C/c1cc(OC)ccc1O` had a z-score of 2.02.

For the molecule `Cn1c(SCC(=O)NCc2ccco2)nc2ccccc2c1=O`, the z-score is -0.354.

Consider `O=C(CSc1nnc(-c2ccco2)n1-c1ccccc1)N1CCc2ccccc21`, for which the z-score turned out to be 0.00192.

For `CC(=O)Nc1cccc(NC(=O)CSc2nnc(Cc3cccn3C)n2-c2ccc(C)cc2)c1`, the z-score worked out at -0.278.

`COc1ccc(-n2c(C)nc3cc(C(=O)NCc4ccco4)ccc32)cc1` displayed a z-score of 2.54.

Molecule `c1ccc(-c2cn3nc(-c4ccccc4)c(-c4ccccc4)nc3n2)cc1` displayed a z-score of -1.03.

On to `CC(C)CC(=O)N1CCN(S(=O)(=O)c2ccc3ccccc3c2)CC1`, for which the z-score was -1.99.

`Cc1c(NC(=O)C(=O)/C=C(/O)c2ccccc2)c(=O)n(-c2ccccc2)n1C` came in with a z-score of -0.309.

In turn, `CCc1cc(-c2n[nH]c(=S)n2-c2ccccc2C)cs1` displayed a z-score of -0.325.

For the molecule `CCn1c(SCC(=O)OC)nc2sc3c(c2c1=O)CCC3`, the z-score was -0.399.

`O=C(NCCCN1CCOCC1)c1ccc2c(=O)n(CCc3ccccc3)c(=O)[nH]c2c1` returned a z-score of 1.15.

Regarding `CC(C)[C@H](NC(=O)c1ccccc1F)C(=O)Nc1nc2c(s1)CCCC2`, the z-score worked out at 2.3.

Regarding `Cc1cc(C)cc(OCC(=O)N2CCCCCC2)c1`, the z-score was -0.242.

With `CSc1nc(C)cc(Oc2ccc(OCCOc3ccccc3)nn2)n1`, the z-score was -0.702.

For the molecule `CCN(c1ccccc1)S(=O)(=O)c1cc(C(=O)Nc2cccc(Cl)c2)ccc1F`, the z-score stood at -0.0119.

`O=C(Nc1cccc(Cl)c1)Nc1cccc(Cl)c1` displayed a z-score of 0.0262.

With `Cn1c(SCC(=O)c2cc3ccccc3o2)nnc1-c1ccccc1`, the z-score is 4.93 (active).

In turn, `CCCN1CCN(CCCNC(=O)c2cc3c(=O)n(C)c4ccccc4c3n2C)CC1` registered a z-score of 1.48.

Regarding `Cc1ccc(NC(=O)NC(=S)NC(=O)c2ccccc2)cc1`, the z-score came out at 1.68.

The record behind these values is PubChem BioAssay AID488969 (Vanderbilt High Throughput Screening Facility, 2010).
